Binding signal data for 1 sequence are collected here from publication PMC7862700, “An all-to-all approach to the identification of sequence-specific readers for epigenetic DNA modifications on cytosine”.

What all share (assay): DAPPL (digital affinity profiling via proximity ligation, sequencing); 10 mM Tris-HCl pH 7.5, 50 mM NaCl, 1 mM DTT, 4% glycerol, room temperature, 30 min; GST-TFs on glutathione beads, 16-mer random dsDNA library, 0.1% formaldehyde crosslink after washing; high values mean tight binding
One test concerns the target T1, FEV (Homo sapiens, UniProt Q99581 1-238).
T1 sequence: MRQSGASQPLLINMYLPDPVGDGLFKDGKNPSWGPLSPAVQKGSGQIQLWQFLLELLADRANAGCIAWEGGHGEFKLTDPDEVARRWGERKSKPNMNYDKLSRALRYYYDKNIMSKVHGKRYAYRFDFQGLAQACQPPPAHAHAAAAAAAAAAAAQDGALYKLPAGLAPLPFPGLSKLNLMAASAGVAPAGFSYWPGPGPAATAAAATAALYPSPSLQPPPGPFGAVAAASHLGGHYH
The settings on record: protein: recombinant; tags: N-terminal GST; dsDNA, one strand shown. An outline of the steps: (§1)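 Yeast served to express human transcription factors as GST fusions, which were then captured on glutathione beads and labelled with DNA barcodes. Pooled with a tag-only sample, they were incubated with 200 nmole of a 16-mer random double-stranded DNA library for 30 min at room temperature in Tris/NaCl/DTT/glycerol buffer, washed, crosslinked with 0.1% formaldehyde, ligated by proximity, amplified by PCR and sequenced. Dividing each hexamer's read frequency for a factor by its frequency for the tag-only sample gives the binding signal.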

Another test addresses ETV5 (Homo sapiens, UniProt P41161 1-510). The note with it: protein: recombinant; tags: N-terminal GST; dsDNA, one strand shown. The essentials:
as §1

In a further test the target is HSF1 (Homo sapiens, UniProt Q00613 1-529). The note with it: protein: recombinant; tags: N-terminal GST; chain copies: 3; dsDNA, one strand shown. The essentials:
as §1

In the next test the target is T2, SPIC (Homo sapiens, UniProt Q8N5J4 1-248).
T2 sequence: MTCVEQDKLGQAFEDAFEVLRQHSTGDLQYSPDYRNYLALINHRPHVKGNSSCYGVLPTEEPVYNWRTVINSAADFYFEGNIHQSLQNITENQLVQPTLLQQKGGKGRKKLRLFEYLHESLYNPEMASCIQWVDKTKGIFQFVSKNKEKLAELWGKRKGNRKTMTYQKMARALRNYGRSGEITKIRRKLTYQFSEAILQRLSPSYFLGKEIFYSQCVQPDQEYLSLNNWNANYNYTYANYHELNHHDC
The note with it: protein: recombinant; tags: N-terminal GST; dsDNA, one strand shown. The essentials: as §1

Another test deals with ELF4 (Homo sapiens, UniProt Q99607 1-663). The settings on record: protein: recombinant; tags: N-terminal GST; dsDNA, one strand shown. An outline of the steps: as §1
Chain of ELF4 (Q99607 whole entry): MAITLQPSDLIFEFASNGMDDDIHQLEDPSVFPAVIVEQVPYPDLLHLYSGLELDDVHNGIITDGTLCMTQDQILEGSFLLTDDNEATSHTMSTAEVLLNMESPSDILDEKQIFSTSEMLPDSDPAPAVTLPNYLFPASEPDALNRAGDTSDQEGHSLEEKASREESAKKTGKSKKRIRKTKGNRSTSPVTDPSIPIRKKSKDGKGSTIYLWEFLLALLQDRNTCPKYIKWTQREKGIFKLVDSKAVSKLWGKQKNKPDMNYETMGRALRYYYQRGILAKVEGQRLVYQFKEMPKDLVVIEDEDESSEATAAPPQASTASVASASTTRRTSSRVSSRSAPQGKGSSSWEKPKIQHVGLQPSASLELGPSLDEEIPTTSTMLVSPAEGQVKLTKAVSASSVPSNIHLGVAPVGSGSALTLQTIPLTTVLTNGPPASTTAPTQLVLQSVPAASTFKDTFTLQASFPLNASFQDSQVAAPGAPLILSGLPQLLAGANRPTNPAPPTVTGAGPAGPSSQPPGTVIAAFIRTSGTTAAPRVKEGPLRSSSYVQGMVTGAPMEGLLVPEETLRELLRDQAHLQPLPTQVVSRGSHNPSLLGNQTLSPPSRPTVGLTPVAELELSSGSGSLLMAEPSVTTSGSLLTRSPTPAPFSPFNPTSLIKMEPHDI
A further test concerns the target T3, ELK4 (Homo sapiens, UniProt P28324-2 1-405).
T3 sequence: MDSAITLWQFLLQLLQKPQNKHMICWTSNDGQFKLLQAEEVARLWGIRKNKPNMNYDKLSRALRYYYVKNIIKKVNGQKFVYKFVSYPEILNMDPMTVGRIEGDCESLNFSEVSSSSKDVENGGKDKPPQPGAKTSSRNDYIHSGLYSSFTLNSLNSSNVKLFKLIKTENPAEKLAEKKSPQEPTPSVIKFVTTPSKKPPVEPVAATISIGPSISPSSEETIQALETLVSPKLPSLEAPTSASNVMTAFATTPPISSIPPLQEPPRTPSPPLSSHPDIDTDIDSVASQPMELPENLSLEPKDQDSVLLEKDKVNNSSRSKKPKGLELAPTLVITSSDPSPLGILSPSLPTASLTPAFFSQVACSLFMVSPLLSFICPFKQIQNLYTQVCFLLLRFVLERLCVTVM
The settings on record: protein: recombinant; tags: N-terminal GST; dsDNA, one strand shown. The essentials:
as §1

A further test addresses T4, ETV2 (Homo sapiens, UniProt O00321 1-342).
T4 sequence: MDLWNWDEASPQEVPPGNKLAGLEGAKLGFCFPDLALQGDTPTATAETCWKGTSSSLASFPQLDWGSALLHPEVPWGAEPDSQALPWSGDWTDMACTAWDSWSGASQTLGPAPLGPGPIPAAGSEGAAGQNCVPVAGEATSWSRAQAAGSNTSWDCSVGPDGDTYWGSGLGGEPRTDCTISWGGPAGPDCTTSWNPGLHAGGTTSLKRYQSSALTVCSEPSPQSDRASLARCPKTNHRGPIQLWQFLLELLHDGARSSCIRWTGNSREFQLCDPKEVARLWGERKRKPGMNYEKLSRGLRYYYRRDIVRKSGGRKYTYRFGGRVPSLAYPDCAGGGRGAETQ
The note with it: protein: recombinant; tags: N-terminal GST; dsDNA, one strand shown. An outline of the steps: as §1

The target of the next test is T5, ELF3 (Homo sapiens, UniProt P78545 1-371).
T5 sequence: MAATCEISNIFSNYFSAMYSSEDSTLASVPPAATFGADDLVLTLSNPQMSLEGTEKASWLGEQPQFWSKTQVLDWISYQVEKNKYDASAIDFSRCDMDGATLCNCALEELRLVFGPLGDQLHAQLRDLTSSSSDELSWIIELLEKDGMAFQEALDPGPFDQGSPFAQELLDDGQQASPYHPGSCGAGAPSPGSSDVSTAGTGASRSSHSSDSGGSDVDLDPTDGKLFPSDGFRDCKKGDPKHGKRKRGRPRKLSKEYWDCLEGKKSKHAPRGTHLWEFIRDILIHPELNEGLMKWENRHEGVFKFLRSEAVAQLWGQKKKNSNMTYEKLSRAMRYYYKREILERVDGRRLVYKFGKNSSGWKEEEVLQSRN
The settings on record: protein: recombinant; tags: N-terminal GST; dsDNA, one strand shown. The essentials: as §1

For the next test, the target named is CRX (Homo sapiens, UniProt O43186 1-299). The note with it: protein: recombinant; tags: N-terminal GST; dsDNA, one strand shown. The essentials: as §1
Chain of CRX (O43186 whole entry): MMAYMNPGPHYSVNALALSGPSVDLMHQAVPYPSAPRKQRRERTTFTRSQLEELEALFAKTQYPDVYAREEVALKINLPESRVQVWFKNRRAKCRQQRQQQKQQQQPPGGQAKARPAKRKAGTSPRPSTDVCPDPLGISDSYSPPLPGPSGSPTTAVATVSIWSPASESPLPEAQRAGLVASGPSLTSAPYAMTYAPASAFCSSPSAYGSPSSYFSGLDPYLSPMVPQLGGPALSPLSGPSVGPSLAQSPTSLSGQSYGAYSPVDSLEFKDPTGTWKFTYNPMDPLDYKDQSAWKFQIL
Another test has as its target ETV1 (Homo sapiens, UniProt P50549 1-477). The settings on record: protein: recombinant; tags: N-terminal GST; dsDNA, one strand shown. The essentials:
as §1

In another test the target is T6, ERF (Homo sapiens, UniProt P50548 1-548).
T6 sequence: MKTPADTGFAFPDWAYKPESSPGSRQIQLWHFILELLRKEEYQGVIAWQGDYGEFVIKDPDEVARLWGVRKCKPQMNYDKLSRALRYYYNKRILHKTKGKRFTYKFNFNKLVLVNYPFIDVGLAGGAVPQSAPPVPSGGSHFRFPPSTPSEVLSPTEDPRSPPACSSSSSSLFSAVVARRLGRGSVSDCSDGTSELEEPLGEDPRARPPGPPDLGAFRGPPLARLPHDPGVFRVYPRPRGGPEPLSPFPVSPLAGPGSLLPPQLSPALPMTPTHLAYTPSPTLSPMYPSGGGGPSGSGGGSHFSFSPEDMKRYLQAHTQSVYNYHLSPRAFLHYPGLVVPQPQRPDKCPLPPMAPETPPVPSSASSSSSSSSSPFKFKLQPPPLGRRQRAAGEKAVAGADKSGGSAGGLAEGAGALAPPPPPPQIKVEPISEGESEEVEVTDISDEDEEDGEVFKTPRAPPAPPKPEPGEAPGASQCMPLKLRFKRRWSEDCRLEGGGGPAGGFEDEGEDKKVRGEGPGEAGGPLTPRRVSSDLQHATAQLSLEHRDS
The settings on record: protein: recombinant; tags: N-terminal GST; dsDNA, one strand shown. The essentials: as §1

Another test addresses T7, ETV3L (Homo sapiens, UniProt Q6ZN32 1-361).
T7 sequence: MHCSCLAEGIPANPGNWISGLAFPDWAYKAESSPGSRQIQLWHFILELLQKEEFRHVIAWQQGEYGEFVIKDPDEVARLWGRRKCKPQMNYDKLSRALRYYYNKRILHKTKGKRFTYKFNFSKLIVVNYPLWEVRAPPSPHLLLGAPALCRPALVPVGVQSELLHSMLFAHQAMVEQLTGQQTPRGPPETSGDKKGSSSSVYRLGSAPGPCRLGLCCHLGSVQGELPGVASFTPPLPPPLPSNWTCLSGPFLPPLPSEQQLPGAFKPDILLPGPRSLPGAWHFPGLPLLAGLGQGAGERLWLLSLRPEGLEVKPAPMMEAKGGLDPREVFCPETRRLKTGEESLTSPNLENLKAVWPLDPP
The settings on record: protein: recombinant; tags: N-terminal GST; dsDNA, one strand shown. The essentials: as §1

The next test concerns the target T8, ETS2 (Homo sapiens, UniProt P15036 1-469).
T8 sequence: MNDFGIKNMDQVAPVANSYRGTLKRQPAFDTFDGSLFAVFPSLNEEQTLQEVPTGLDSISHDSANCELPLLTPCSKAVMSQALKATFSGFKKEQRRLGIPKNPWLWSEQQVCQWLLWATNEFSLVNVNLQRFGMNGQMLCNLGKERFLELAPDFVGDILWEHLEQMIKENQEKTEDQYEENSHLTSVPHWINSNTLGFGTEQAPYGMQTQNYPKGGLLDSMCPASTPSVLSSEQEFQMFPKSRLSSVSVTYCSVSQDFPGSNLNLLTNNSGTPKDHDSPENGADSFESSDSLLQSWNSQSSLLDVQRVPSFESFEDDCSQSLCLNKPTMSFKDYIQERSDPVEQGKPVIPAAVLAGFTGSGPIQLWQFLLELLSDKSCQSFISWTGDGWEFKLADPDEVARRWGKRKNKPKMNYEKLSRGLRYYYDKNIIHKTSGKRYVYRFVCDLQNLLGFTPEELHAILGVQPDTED
The settings on record: protein: recombinant; tags: N-terminal GST; dsDNA, one strand shown. An outline of the steps: as §1

The target of the next test is T9, SPDEF (Homo sapiens, UniProt O95238 1-335).
T9 sequence: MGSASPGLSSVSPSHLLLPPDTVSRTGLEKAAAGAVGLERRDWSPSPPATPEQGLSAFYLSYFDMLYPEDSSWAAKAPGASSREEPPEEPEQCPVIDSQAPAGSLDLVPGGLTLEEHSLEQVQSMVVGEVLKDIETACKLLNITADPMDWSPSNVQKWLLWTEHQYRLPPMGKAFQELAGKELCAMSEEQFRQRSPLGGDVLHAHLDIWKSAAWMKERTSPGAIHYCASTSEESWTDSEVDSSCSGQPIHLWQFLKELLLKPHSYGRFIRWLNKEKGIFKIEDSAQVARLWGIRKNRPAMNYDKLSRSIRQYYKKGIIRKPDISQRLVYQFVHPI
The note with it: protein: recombinant; tags: N-terminal GST; dsDNA, one strand shown. An outline of the steps:
as §1

For a further test, the target named is T10, ETV7 (Homo sapiens, UniProt Q9Y603 1-341).
T10 sequence: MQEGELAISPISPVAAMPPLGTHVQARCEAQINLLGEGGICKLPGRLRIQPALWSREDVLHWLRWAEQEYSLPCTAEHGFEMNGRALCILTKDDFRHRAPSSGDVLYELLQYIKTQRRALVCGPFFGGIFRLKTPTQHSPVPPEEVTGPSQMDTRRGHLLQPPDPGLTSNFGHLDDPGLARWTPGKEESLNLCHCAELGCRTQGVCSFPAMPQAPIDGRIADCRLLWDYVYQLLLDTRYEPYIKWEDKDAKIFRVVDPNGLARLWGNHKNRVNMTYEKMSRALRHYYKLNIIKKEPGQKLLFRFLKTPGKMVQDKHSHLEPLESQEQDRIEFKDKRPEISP
The note with it: protein: recombinant; tags: N-terminal GST; dsDNA, one strand shown. An outline of the steps:
as §1

In the next test the target is T11, ELF5 (Homo sapiens, UniProt Q9UKW6-2 1-255).
T11 sequence: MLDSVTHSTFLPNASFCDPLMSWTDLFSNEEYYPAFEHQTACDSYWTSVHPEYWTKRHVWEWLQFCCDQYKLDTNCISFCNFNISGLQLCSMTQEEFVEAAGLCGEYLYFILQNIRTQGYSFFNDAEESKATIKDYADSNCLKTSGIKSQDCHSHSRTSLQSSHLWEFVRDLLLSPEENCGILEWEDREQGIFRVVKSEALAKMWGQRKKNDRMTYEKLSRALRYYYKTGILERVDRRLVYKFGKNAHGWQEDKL
The settings on record: protein: recombinant; tags: N-terminal GST; dsDNA, one strand shown. An outline of the steps: as §1

The target in another test is T12, ETV3 (Homo sapiens, UniProt P41162-2 1-143).
T12 sequence: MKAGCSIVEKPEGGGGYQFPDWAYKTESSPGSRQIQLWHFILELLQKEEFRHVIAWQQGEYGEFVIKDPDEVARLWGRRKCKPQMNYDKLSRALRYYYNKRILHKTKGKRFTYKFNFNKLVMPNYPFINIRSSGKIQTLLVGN
The note with it: protein: recombinant; tags: N-terminal GST; dsDNA, one strand shown. The essentials: as §1

Another test addresses ETV6 (Homo sapiens, UniProt P41212 1-452). The settings on record: protein: recombinant; tags: N-terminal GST; dsDNA, one strand shown. An outline of the steps: as §1

Chain of ETV1 (P50549 whole entry): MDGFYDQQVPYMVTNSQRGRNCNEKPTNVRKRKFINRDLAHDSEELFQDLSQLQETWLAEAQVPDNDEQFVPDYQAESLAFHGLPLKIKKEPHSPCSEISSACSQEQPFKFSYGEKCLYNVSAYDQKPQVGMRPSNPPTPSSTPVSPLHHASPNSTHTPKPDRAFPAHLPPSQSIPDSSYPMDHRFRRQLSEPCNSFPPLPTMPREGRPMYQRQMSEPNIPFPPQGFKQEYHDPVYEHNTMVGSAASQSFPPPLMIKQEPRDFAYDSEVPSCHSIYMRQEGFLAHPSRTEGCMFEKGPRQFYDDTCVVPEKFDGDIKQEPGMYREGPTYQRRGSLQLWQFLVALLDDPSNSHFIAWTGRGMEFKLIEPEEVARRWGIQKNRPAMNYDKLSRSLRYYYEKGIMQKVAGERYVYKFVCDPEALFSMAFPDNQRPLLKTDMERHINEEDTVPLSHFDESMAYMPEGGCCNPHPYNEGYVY
Chain of HSF1 (Q00613 whole entry): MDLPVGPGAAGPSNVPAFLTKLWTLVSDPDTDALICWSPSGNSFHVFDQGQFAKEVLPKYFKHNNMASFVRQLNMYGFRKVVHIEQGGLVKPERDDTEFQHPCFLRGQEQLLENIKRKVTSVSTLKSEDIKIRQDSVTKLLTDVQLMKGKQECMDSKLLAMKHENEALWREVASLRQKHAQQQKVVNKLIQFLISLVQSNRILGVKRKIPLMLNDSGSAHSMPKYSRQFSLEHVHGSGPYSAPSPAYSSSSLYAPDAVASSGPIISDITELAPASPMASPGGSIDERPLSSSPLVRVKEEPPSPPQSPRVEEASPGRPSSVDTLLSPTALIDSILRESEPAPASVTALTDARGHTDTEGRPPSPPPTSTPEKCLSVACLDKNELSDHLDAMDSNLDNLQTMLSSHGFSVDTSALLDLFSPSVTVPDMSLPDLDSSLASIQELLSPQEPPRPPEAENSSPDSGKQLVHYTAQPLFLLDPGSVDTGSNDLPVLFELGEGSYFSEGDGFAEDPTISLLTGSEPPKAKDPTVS
Chain of ETV5 (P41161 whole entry): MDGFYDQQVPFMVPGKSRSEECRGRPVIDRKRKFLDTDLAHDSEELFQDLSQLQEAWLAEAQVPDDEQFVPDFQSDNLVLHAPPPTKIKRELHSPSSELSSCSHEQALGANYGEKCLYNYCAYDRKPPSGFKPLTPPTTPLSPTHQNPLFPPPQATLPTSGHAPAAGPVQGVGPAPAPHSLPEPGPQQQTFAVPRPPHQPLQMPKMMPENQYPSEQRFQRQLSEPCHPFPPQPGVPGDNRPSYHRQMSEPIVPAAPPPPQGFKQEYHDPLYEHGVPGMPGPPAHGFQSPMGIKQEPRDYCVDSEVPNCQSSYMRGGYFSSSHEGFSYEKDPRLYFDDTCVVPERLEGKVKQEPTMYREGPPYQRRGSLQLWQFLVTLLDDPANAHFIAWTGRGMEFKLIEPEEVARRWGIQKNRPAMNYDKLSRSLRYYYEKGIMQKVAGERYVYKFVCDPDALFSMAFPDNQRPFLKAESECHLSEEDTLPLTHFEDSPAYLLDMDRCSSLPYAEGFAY
Chain of ETV6 (P41212 whole entry): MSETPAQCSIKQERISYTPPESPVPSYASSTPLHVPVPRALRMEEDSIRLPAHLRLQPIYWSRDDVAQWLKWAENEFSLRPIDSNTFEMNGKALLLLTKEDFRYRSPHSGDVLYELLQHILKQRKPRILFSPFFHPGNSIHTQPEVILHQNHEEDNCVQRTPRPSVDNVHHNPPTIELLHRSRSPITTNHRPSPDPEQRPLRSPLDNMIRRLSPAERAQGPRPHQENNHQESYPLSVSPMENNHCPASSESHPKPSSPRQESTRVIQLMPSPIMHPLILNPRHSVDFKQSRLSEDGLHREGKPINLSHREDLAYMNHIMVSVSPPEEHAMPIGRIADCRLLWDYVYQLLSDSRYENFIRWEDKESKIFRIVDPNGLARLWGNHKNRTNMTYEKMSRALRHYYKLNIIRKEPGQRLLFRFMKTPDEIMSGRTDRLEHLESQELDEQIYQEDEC

For TTTCTC, the binding signal with FEV is 1.52 fold enrichment (6-mer frequency, TF over GST control); with ETV5, 1.53 fold enrichment (6-mer frequency, TF over GST control); with HSF1, 2.63 fold enrichment (6-mer frequency, TF over GST control); in the test with SPIC it was 1.55 fold enrichment (6-mer frequency, TF over GST control); with ELF4, 1.6 fold enrichment (6-mer frequency, TF over GST control); with ELK4, 1.78 fold enrichment (6-mer frequency, TF over GST control). Moreover, the binding signal with ETV2 is 1.65 fold enrichment (6-mer frequency, TF over GST control); in the test with ELF3, 1.86 fold enrichment (6-mer frequency, TF over GST control); in the test with CRX it was 1.67 fold enrichment (6-mer frequency, TF over GST control); with ETV1, 1.46 fold enrichment (6-mer frequency, TF over GST control); with ERF, 1.58 fold enrichment (6-mer frequency, TF over GST control); with ETV3L, 1.68 fold enrichment (6-mer frequency, TF over GST control). The binding signal is 1.77 fold enrichment (6-mer frequency, TF over GST control) in the test with ETS2; 1.49 fold enrichment (6-mer frequency, TF over GST control) with SPDEF; 1.57 fold enrichment (6-mer frequency, TF over GST control) with ETV7; 1.56 fold enrichment (6-mer frequency, TF over GST control) with ELF5; 1.62 fold enrichment (6-mer frequency, TF over GST control) with ETV3; 1.65 fold enrichment (6-mer frequency, TF over GST control) with ETV6.
